{"source": "PubChem BioAssay (Tox21)", "note": "Inconclusive results are not listed. Where a call stands in place of a potency, no number is given. Activity calls are given as the source filed them. The call rests on the fitted dose curve; in most records, active means well fitted inhibition curve with a large enough effect in the signal ratio in the repeat runs (not every such curve was filed as active); inconclusive means weak or mixed curves; inactive means flat fitted curve, though single readings scatter; the % refers to the signal ratio. Potency means the concentration at half of the fitted maximal effect."}
{"biological_target": "Progesterone receptor (Homo sapiens) (UniProt P06401)", "sequence (P06401 whole entry, looked up)": "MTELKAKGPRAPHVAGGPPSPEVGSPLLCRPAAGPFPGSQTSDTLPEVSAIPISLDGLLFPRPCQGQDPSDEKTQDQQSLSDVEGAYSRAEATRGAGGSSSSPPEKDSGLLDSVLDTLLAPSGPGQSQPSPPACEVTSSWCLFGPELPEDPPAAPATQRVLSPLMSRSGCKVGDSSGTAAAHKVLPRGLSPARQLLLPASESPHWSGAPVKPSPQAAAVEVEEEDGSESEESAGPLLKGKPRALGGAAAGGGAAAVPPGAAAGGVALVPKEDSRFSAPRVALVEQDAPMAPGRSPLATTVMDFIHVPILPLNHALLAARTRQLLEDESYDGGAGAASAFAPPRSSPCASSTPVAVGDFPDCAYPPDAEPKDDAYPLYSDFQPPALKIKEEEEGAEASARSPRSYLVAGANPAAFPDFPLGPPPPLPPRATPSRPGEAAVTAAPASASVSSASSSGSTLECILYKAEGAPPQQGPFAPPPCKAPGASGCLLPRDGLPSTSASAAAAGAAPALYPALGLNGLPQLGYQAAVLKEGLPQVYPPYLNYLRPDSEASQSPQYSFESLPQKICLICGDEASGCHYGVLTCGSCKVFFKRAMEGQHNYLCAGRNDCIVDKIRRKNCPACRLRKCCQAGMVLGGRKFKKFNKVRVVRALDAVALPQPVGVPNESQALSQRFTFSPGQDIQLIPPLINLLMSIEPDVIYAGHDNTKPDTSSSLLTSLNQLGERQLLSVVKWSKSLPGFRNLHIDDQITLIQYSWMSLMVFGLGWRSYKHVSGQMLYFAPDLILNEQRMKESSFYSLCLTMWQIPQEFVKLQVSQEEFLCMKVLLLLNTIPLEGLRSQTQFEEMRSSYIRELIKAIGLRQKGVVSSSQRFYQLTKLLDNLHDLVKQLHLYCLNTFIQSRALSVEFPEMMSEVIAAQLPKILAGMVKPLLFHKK", "experiment": "qHTS assay to identify small molecule antagonists of the progesterone receptor (PR) signaling pathway (AID 1346795)", "settings": "PR-UAS-bla HEK293T, beta-lactamase FRET ratio, 16 h; series mostly up to 92.4 µM", "text": "National Center for Advancing Translational Sciences [NCATS]\nNIH Chemical Genomics Center [NCGC]\nU.S. Environmental Protection Agency [EPA]\nNational Institutes of Environmental Health Sciences [NIEHS]\nNational Toxicology Program [NTP]\nU.S. Food and Drug Administration [FDA]\nProgesterone receptor (PR), a nuclear hormone receptor, plays an important role in development, metabolic homeostasis and reproduction. […] Endocrine disrupting chemicals (EDCs) and their interactions with steroid hormone receptors like PR causes disruption of normal endocrine function. To identify the compounds that inhibit PR signaling, a PR-UAS-bla GripTite cell line i.e. PR-UAS-bla HEK293T (Invitrogen, Carlsbad, CA, USA) containing a beta-lactamase reporter gene under the control of an Upstream Activator Sequence (UAS) was used to screen Tox21 10K compound library.\nTox21 Assay Protocol Summary:\nPR-UAS-bla HEK293T cells were dispensed at 3,000 cells/4 uL of assay medium containing 2% charcoal stripped FBS per well into black wall/clear-bottom 1536-well plates using a Multidrop Combi (ThermoFisher Scientific, Waltham, MA) dispenser. After the assay plates were incubated at a 37C and 5% CO2 for 6 hr, 23 nL of compounds dissolved in DMSO, positive controls or DMSO only was transferred to the assay plate by a Pintool station (Kalypsys, San Diego, CA), followed by addition of 1 uL (1nM as final concentration) of Promegestone (R5020) in assay medium using a BioRAPTR FRD (Flying Reagent Dispenser, Aurora Discovery, San Diego, CA). The plates were incubated at 37C and 5% CO2 for 16 hr. Then 1 uL of LiveBLAzer B/G FRET substrate was added using a FRD. After the plates were incubated at room temperature for 2 hours, fluorescence intensity was measured by an Envision plate reader (PerkinElmer, Shelton, CT)."}
{"smiles": "COc1nc(C)nc(NC(=O)NS(=O)(=O)c2ccccc2OCCCl)n1", "Potency": "inactive"}
{"smiles": "CCCCCCCCOC(=O)CCCCCCCCC(=O)OCCCCCCCC", "Potency": "inactive"}
{"smiles": "CCCCCCCCc1ccc(S(=O)(=O)O)cc1", "Potency": "inactive"}
{"smiles": "CCOc1ccc(NS(=O)(=O)c2ccc(N)cc2)nn1", "Potency": "inactive"}
{"smiles": "CO[C@@]1(NC(=O)CSCC#N)C(=O)N2C(C(=O)O)=C(CSc3nnnn3C)CS[C@@H]21", "Potency": "inactive"}
{"smiles": "O=c1oc2c(O)c(O)cc3c(=O)oc4c(O)c(O)cc1c4c23", "activity change, negative = inhibition": "7.58% [at 18.9 µM] (inactive)"}
{"smiles": "O=C(Cl)c1cccc([N+](=O)[O-])c1", "Potency": "inactive"}
{"smiles": "Cc1cc(NS(=O)(=O)c2ccc(N)cc2)nc(C)n1", "Potency": "inactive"}
{"smiles": "CC1(C)O[C@@H]2C[C@H]3[C@@H]4CCC5=CC(=O)CC[C@]5(C)[C@@]4(F)[C@@H](O)C[C@]3(C)[C@]2(C(=O)CCl)O1", "Potency": "inactive"}
{"smiles": "O=C1CCCCCCCCCCC(=O)OCCO1", "Potency": "inactive"}
{"smiles": "O=C1CCN(c2ccccc2)N1", "Potency": "inactive"}
{"smiles": "CC(=O)Nc1ccc(C)c(Cl)c1", "Potency": "inactive"}
{"smiles": "CC(C)C1=CC2=CC[C@@H]3[C@](C)(CCC[C@@]3(C)C(=O)O)[C@H]2CC1", "Potency": "inactive"}
{"smiles": "COC(=O)C(C)O", "note": "(stereo not given)", "Potency": "inactive"}
{"smiles": "CCCCC(=O)O[C@]1(C(=O)CO)[C@H](C)C[C@H]2[C@@H]3CCC4=CC(=O)C=C[C@]4(C)[C@@]3(F)[C@@H](O)C[C@@]21C", "Potency": "inactive"}
{"smiles": "NCCC(O)(P(=O)(O)O)P(=O)(O)O", "Potency": "inactive"}
{"smiles": "COc1ccccc1OCC(O)COC(N)=O", "note": "(stereo not given)", "Potency": "inactive"}
{"smiles": "CCC(=O)O[C@]1(C(=O)SCF)[C@H](C)C[C@H]2[C@@H]3C[C@H](F)C4=CC(=O)C=C[C@]4(C)[C@@]3(F)[C@@H](O)C[C@@]21C", "Potency": "inactive"}
{"smiles": "CCCCNc1cc(C(=O)O)cc(S(N)(=O)=O)c1Oc1ccccc1", "Potency": "inactive"}
{"smiles": "Cc1ncc(CO)c(CN)c1O", "Potency": "inactive"}
{"smiles": "O=[N+]([O-])c1nccn1CO[C@@H](CO)[C@H](O)CO", "Potency": "inactive"}
{"smiles": "C=C(C)C(=O)OCCOP(=O)(O)O", "Potency": "inactive"}
{"smiles": "CCOC(=O)C(Br)c1ccccc1", "note": "(stereo not given)", "Potency": "inactive"}
{"smiles": "CCOC(=O)COc1ccc2c(c1)CC(NCC(O)c1cccc(Cl)c1)CC2", "note": "(stereo not given)", "Potency": "inactive"}
{"smiles": "Cc1c[nH]c(=S)[nH]c1=O", "Potency": "inactive"}
{"smiles": "Cc1cc2c(s1)Nc1ccccc1N=C2N1CCN(C)CC1", "Potency": "inactive"}
{"smiles": "CN1CCN(C2=Nc3ccccc3Oc3ccc(Cl)cc32)CC1", "Potency": "26.6 µM (active)"}
{"smiles": "CCNCCO", "Potency": "inactive"}
{"smiles": "Cc1onc(-c2ccccc2)c1C(=O)Cl", "Potency": "inactive"}
{"smiles": "CC(C)S", "Potency": "inactive"}
{"smiles": "CN1CCC[C@@H]1Cc1c[nH]c2ccc(CCS(=O)(=O)c3ccccc3)cc12", "Potency": "inactive"}
{"smiles": "OCCN1CCN(CCO)CC1", "Potency": "inactive"}
{"smiles": "O=C(O)[C@@H](O)[C@H](O)[C@H](O)[C@@H](O)C(=O)O", "Potency": "inactive"}
{"smiles": "CCC/C=C/CO", "Potency": "inactive"}
{"smiles": "Nc1ccc2ccccc2c1S(=O)(=O)O", "Potency": "inactive"}
{"smiles": "CC(=O)OC1C2(C)CCC(C2)C1(C)C", "note": "(stereo not given)", "Potency": "inactive"}
{"smiles": "CN1CCN(N)CC1", "Potency": "inactive"}
{"smiles": "O=C1CCCCC1C1CCCCC1", "note": "(stereo not given)", "Potency": "inactive"}
{"smiles": "C1CCOC1", "Potency": "inactive"}
{"smiles": "CCN(CC)CCOc1ccc(Cc2ccccc2)cc1", "Potency": "inactive"}
